# Avidin bead fluor: green autofluorescence of compounds with avidin beads – biophysical, 488/530 nm, flow cytometry, artefact control, profiling panel; compound fluorescence 488/530 nm; stronger effect = higher value; fluorescence (KMESF) at 10 µM; actives 0.38% (n = 220,000); in the data active means fluorescence above about 47
# RGS16-Gao HTS: modulators of RGS16 binding to Galphao, primary screen, biochemical, human proteins, multiplexed bead flow cytometry; Regulator of G-protein signaling 16 (Homo sapiens) + Guanine nucleotide-binding protein …; bead-based flow cytometry RGS16-Galphao binding, fluorescence; actives lie on both sides; binding response (% of control), % at 10 µM; actives 0.38% (n = 220,000); AID 1441, 2008;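 further: Galphao activated by GDP with aluminum fluoride before binding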
# Target sequence (O15492 whole entry, looked up): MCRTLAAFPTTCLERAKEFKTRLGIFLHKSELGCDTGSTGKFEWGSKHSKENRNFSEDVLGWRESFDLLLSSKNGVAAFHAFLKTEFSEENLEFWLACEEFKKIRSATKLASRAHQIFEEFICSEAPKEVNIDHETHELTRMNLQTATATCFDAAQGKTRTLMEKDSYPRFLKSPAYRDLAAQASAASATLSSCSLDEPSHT
# Target sequence (P09471 whole entry, looked up): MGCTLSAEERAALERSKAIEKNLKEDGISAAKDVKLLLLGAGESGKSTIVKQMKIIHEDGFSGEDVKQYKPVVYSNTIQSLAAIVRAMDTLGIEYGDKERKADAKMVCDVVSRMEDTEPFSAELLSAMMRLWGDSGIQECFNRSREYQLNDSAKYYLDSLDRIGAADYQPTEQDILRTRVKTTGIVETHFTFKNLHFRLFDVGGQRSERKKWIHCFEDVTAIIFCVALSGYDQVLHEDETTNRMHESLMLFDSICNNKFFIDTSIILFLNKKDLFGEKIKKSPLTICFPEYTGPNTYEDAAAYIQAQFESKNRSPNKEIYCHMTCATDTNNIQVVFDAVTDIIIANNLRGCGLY
# RGS4-Gao reg: modulators of RGS4 binding to Galphao, primary screen, biochemical, multiplexed bead flow cytometry; Guanine nucleotide-binding protein G(o) subunit alpha (Homo sapiens), P09471; actives lie on both sides; binding response (% of control), % at 10 µM; actives 0.33% (n = 220,000); in the data active means binding response below about 49% or above about 150%; inactive means in between;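 further: fluorescent Galphao activated with aluminum fluoride binding bead-coupled RGS4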
# RGS8-Gao reg: RGS8-Galphao binding modulators, primary screen, biochemical, multiplexed bead flow cytometry; Guanine nucleotide-binding protein G(o) subunit alpha (Homo sapiens), P09471; actives lie on both sides; response (percent of control binding), % at 10 µM; actives 0.34% (n = 220,000); in the data active means response below about 60% or above about 140%; inactive means in between;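 further: Galphao activated as the GDP aluminium fluoride complex binding bead-coupled RGS8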
# GSH bead fluor: compound fluorescence on glutathione beads, profiling panel, artefact control, biophysical, 488/530 nm, flow cytometry; GSH beads flow cytometry, compound fluorescence 488/530 nm; stronger effect = higher value; actives 0.25% (n = 190,000); AID 1776, 2009; fluorescence (KMESF) at 10 µM; in the data active means fluorescence above about 89;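 further: glutathione beads carrying GST-tagged Bcl family fusion proteins plus one bare bead set; values are compound well signal with DMSO vehicle wells as background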
# RGS7-Gao: RGS7-Galphao binding modulators, primary screen, biochemical, multiplexed bead flow cytometry | actives 0.35% (n = 220,000) | binding response (% of control), % at 10 µM | Guanine nucleotide-binding protein G(o) subunit alpha (Homo sapiens), P09471 | actives lie on both sides | AID 1439, 2008; in the data active means binding response below about 49% or above about 150%; inconclusive means no clear call, values can overlap the other calls; inactive means in between;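 further: fluorescent Galphao held in activated GDP-AlF4 state binding bead-coupled RGS7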
# RGS-Gao: modulators of RGS–Galpha-o binding, primary screen, biochemical, multiplexed beads, flow cytometry, RGS4/7/8/16/19; multiplexed bead flow cytometry; actives 99% (n = 1,600); shares compounds with RGS16-Gao HTS; RGS4–Galpha-o binding response, % at 10 µM;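 further: fluorescently labeled Galpha-o bound to GDP with aluminium fluoride binding biotinylated RGS beads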
# Avidin counter: disruption of biotin probe capture by avidin, counter-screen for RGS protein interaction modulators, biochemical, flow cytometry, bead-based. inhibition, % at 10 µM. streptavidin beads, fluorescein-biotin binding. 1,700 tested, under 10 active. shares compounds with RGS16-Gao HTS;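 active means inhibition above 50%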;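 further: median green fluorescence of gated singlet beads compared with DMSO control wells; 0% = DMSO wells and 100% = complete loss of bead fluorescence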
# RGS8-Gao confirm: RGS8-Galphao binding modulators, confirmation, biochemical, multiplexed bead flow cytometry, single concentration | shares compounds with RGS16-Gao HTS | bead-based flow cytometry RGS8-Galphao binding, fluorescence; actives lie on both sides | binding response (% of control), % at 10 µM | actives 3% (n = 1,700) | AID 1836, 2009; in the data active means binding response below about 72% or above about 130%; inactive means in between;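 further: Galphao activated as GDP AlF4 complex before binding bead RGS8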
# RGS7-Gao confirm: RGS7-Galphao binding modulators, confirmation, biochemical, multiplexed bead flow cytometry, single concentration | shares compounds with RGS16-Gao HTS | bead-based flow cytometry RGS7-Galphao binding; actives lie on both sides | response (percent of control binding), % at 10 µM | actives 7.8% (n = 1,700) | AID 1837, 2009; in the data active means response below about 75% or above about 130%; inactive means in between;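 further: fluorescent Galphao activated with GDP and aluminum fluoride binding bead-coupled RGS7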
# RGS16-Gao single: modulators of RGS16-Galphao protein binding, confirmation, biochemical, single concentration, multiplexed bead flow cytometry. bead-based flow cytometry; actives lie on both sides. response (% of control binding), % at 10 µM. shares compounds with RGS16-Gao HTS. actives 4% (n = 1,700); in the data active means response below about 74% or above about 130%; inactive means in between;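 further: Galphao activated as the GDP aluminium fluoride complex binding bead-coupled RGS16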
# RGS4-Gao confirm: modulators of RGS4-Galphao protein binding, confirmation, biochemical, single concentration, multiplexed bead flow cytometry; shares compounds with RGS16-Gao HTS; actives lie on both sides; binding response (% of control), % at 10 µM; actives 4% (n = 1,700); AID 1840, 2009; in the data active means binding response below about 74% or above about 130%; inactive means in between
# RGS19-Gao single: regulators of RGS19-Galphao binding, confirmation, biochemical, single point, multiplexed bead flow cytometry | bead-based flow cytometry RGS19-Galphao binding; actives lie on both sides | actives 5% (n = 1,700) | response (percent of control binding), % at 10 µM | shares compounds with RGS16-Gao HTS | AID 1841, 2009; in the data active means response below about 50% or above about 160%; inactive means in between;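 further: 100% = no compound control and 0% = blank background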
# * hit, by the source's call; ? = inconclusive; . = no result shown; [ ] = remark or other dose. Compounds with a hit are over-represented: about 1.2% of the library has one in this group of screens. Unless noted, how the calls were made is not given here.
SMILES,Avidin bead fluor,RGS16-Gao HTS,RGS4-Gao reg,RGS8-Gao reg,GSH bead fluor,RGS7-Gao,Avidin counter,RGS8-Gao confirm,RGS7-Gao confirm,RGS16-Gao single,RGS4-Gao confirm,RGS19-Gao single,others
Cc1ccc(C(=O)COC(=O)CCC(=O)Nc2ccccc2Cl)cc1[N+](=O)[O-],7,126.8,101.0,114.0,13,99.5,.,.,.,.,.,.,
Cc1sc2ncn(CC(=O)NCCCC(=O)N3CCN(c4ccccn4)CC3)c(=O)c2c1C,10,99.2,96.1,98.2,14,99.5,.,.,.,.,.,.,
CCN(CC)S(=O)(=O)c1cccc(NC(=O)CSc2nnc(N)s2)c1,21,97.3,94.1,96.6,9,96.1,.,.,.,.,.,.,
Cc1cc(NC(=O)CSc2ccc3ccccc3c2)no1,.,.,.,.,29,.,-1.2,98.9,98.4,96.2,96.9,104.5,
CCc1cc2ccccc2nc1SCC(=O)Nc1cc(C)on1,12,115.9,105.7,107.7,25,104.9,.,.,.,.,.,.,
Cc1nc(C(F)(F)F)ccc1C(=O)N1CCCCC1,-1,5.8*,3.0*,31.1*,.,?,-0.2,102.3,97.9,102.8,102.5,95.7,
Cc1cc(C(=O)OCC(=O)NC2CCCCC2)c(C)o1,26,101.4,98.7,101.5,23,99.8,.,.,.,.,.,.,
C#CCNC(=O)C1=C[C@@H](C2CC2)[C@H](CCCO)[C@@H](OCC)O1,-1,0.9*,4.8*,8.9*,19,-5.5*,-2.5,102.6,104.2,100.1,102.5,94.3,
C=CCn1c(-c2ccccc2)nc(=S)c2c1CCCC2,8,102.4,103.5,102.6,.,?,.,.,.,.,.,.,
Cc1ccc(C(=O)NC2CCc3ccccc3C2=O)cc1 (centres undefined),16,90.3,89.8,94.0,16,91.6,.,.,.,.,.,.,
CC(=O)c1ccc(NC(=O)C(C)OC(=O)c2ccc3c(c2)nc(C)n3-c2ccccc2)cc1 (centres undefined),6,218.8*[activator],111.6,132.1,13,110.1,-1.0,104.3,102.9,105.8,104.6,111.7,RGS-Gao=111.6*

# Bioassay records (PubChem)
